Compound activity deposited in PubChem BioAssay by National Center for Advancing Translational Sciences (NCATS).
NPR1 antag: blocks ANP-stimulated signaling of human Npr1 receptor | 76,000 tested, 1.6% active | AID 1347048 | Potency, µM (highest dose often 46.3 µM), for the others: top-dose activity change, negative = inhibition, most hits filed as inhibitors | P16066 | HEK293 hNpr1 GloSensor cGMP, ANP-stimulated luminescence; calls by dose curve; further: nearly all actives have a fitted effect of over 60% in size
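Compound pre-incubated 30 min at room temperature on GloSensor-loaded HEK293 cells stably carrying hNpr1 and the pGS-40F cGMP biosensor. Stimulation uses hNppA at 0.1 nM final; luminescence is taken at baseline and 20 min post-agonist.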
HEK293 tox: kills HEK 293 cells | 94,000 tested, 6.6% active | Potency, µM (top dose mostly 115 µM), without a hit: top-dose activity change, negative = cytotoxicity, actives largely listed as inhibitors | HEK 293 viability, ATP luminescence (CellTiter-Glo), 48-72 h; further: nearly all actives have a fitted effect of over 60% in size
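Luminescence from cellular ATP, measured with CellTiter-Glo, indicates HEK 293 viability. Cells plated at 250 cells/well are treated with compound for 48 or 72 hr at 37 degree Celsius before reagent addition.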
FLuc inh: inhibitors of firefly (Photinus pyralis) luciferase | P08659 | purified P. pyralis luciferase, luminescence, biochemical | Potency, µM (series often up to 115 µM), hits mostly inhibitors | 76,000 tested, 2.5% active | AID 1347043; further: nearly all actives have a fitted effect of over 65% in size
Target sequence (P08659 whole entry, looked up): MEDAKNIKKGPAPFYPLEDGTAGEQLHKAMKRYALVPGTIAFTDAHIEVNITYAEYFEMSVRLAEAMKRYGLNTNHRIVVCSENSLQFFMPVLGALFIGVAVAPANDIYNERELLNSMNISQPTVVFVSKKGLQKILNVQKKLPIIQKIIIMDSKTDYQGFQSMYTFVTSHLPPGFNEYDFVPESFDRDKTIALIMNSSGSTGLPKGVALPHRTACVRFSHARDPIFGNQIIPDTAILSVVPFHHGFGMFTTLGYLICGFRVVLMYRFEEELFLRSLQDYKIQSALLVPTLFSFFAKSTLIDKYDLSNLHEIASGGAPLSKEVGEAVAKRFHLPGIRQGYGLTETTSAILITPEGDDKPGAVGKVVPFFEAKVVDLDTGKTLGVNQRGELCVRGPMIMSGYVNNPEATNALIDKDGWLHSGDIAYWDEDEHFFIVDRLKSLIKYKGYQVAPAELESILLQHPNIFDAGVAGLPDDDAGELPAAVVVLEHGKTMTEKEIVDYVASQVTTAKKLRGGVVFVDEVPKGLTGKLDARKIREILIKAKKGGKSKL
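FLuc 10nM, D-luciferin 10uM, ATP 10uM, Mg acetate 10mM, Tris acetate pH 7.5, Tween/BSA; cpd qHTS; enzyme added last; CCD luminescence.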
3T3 cytotox: NIH 3T3 cell cytotoxicity; Potency, µM (doses to about 96.7 µM), for the others: top-dose activity change, negative = cytotoxicity, usual class: inhibitors; 94,000 tested, 4.3% active; NIH 3T3 viability, CellTiter-Glo ATP luminescence, 48-72 h; further: nearly all actives have a fitted effect of over 55% in size
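NIH 3T3 cells at 400 cells/well received 23 nL of compound by pintool and were incubated 48 or 72 h at 37 °C. Viability was read as ATP-coupled CellTiter-Glo luminescence.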
Active calls of the source: *; i = inactive; ? = inconclusive; · = no result shown; [ ] = another dose, or the depositor's remark. This is a sample that favours compounds with a hit; in the whole collection about 11% have one here. Unless noted, the call rests on the fitted dose curve; in most records, active means well fitted curve in the direction sought with a large enough effect; inconclusive means small, poorly fitted or top-dose-only effect, or another doubt; inactive means no such curve, though single readings can be large; an effect the other way counts as inactive or inconclusive. On the % scale 0 is the no-effect control and ±100 the full control effect; potency means the concentration at half of the fitted maximal effect.

SMILES	NPR1 antag	HEK293 tox	FLuc inh	3T3 cytotox
CNC(=O)[C@H]1C[C@]2(CCCCN(CCO)C2=O)N(C(=O)Nc2ccccc2)[C@H]1c1ccco1	·	1%	·	?
CCS(=O)(=O)N1CCC2(CC1)CN(C(C)=O)CC2COC (stereo not drawn)	0%	-2%	i	-8%
Cn1ncc(N2CCCC(CC(=O)Nc3cccc(F)c3)C2)cc1=O (stereo not drawn)	2%	-19%	i	?
COc1cccc(-c2ccc(CN3CCCC(NC(=O)C4CCCC4)C3)cc2)c1 (stereo not drawn)	·	20µM*	·	35µM*
Cc1noc(C)c1-c1cc(-c2cccc(O)c2)cn2cncc12	-2%[70.6 µM]	?	i	25µM*
CN(C)c1cccc(C(=O)NC2CCCN(c3cc(-c4ccc(F)cc4)[nH]n3)C2)c1 (stereo not drawn)	-10%	?	16µM*	?
Cc1cc(C(=O)N(CC2CCN(Cc3ccccc3C)CC2)CC2CCCO2)c(C)o1 (stereo not drawn)	-1%	-22%	i	-15%
COc1ccc(F)cc1-c1ccc(CN2CCCCC2C(=O)N2CCCN(C(C)=O)CC2)cc1 (stereo not drawn)	·	45µM*	·	-35%
CN1CCC(Cc2ccc(C(=O)N3CCCC3)cc2)CC1	-3%	-8%	i	0%
OC(c1cccc(C(F)(F)F)c1)c1nc(Nc2ccc(F)cc2)n[nH]1 (stereo not drawn)	-26%[70.6 µM]	79µM*	i	?
Cc1nc(-c2ccc(Cl)cc2)n(CC(=O)Nc2cccc(C(F)(F)F)c2)c(=O)c1CCO	-1%	40µM*	i	?
O=C(N[C@H]1[C@H](O)[C@H](O)C[C@@H]1c1ccc(C(F)(F)F)nc1)c1ccc2c(c1)OCCO2	-2%[70.6 µM]	-8%[172 µM]	i	-22%[174 µM]
COc1ccc(OC)c2nc(-c3cccc(Cl)c3)c(CN3CC(O)C3)cc12	1%	-3%	i	-5%
Cc1ccsc1C(=O)C1CCCN(Cc2cc(F)ccc2-n2cccn2)C1 (stereo not drawn)	-2%	40µM*	i	?
CC(=O)Nc1ccc(C2(C(=O)NCc3cccs3)CCC2)cc1	0%	4%	i	i
O=C(NCc1ccc(C(F)(F)F)cc1)C1CCN(C(=O)c2ccc(-c3cccs3)cc2)CC1	·	32µM*	·	7.1µM*
Cc1nn(-c2ccccc2)c(Oc2ccccc2)c1CCC(=O)NCC1CCCO1 (stereo not drawn)	-13%	?	i	?
COc1ccc(C(=O)N2CCc3ccc(C(=O)NCc4cccc(OC)c4)cc32)cc1	2%	79µM*	i	?
Cc1nc2n(c1C(=O)Nc1cc(-c3ccc(F)cc3)[nH]n1)CCC(Nc1ccc(F)cc1)C2 (stereo not drawn)	-18%	?	?	32µM*
O=C(NCc1cccc(Cl)c1)C1CCCN(Cc2cccc(-c3ccsc3)c2)C1 (stereo not drawn)	·	32µM*	·	40µM*
Cc1noc2c(-c3cccnc3)cc(-c3cccs3)nc12	-4%[70.6 µM]	?	i	?
O[C@@H]1C[C@@H](c2nc(Cc3ccccc3)no2)N(Cc2cc3ccccc3o2)C1	-1%[70.6 µM]	-25%[172 µM]	i	?
O=C(NC1CCCN(c2cc(-c3ccc(F)cc3)[nH]n2)C1)c1cccc(Cl)c1 (stereo not drawn)	-27%	35µM*	i	18µM*
Cc1ccc(-c2ccccc2CN2CCN(C(=O)c3ccccc3Cl)CC2)cc1Cl	·	40µM*	·	40µM*
Cc1nn(-c2ccccc2)c2c1C(C1CC1)N(C1CCN(C(=O)c3ccc(Cl)cc3)CC1)C2=O (stereo not drawn)	·	-4%	·	-16%
SMILES	NPR1 antag	HEK293 tox	FLuc inh	3T3 cytotox
Cc1cccc(-c2nc3ccc(C(=O)N4CCOCC4)cc3o2)n1	·	32µM*	·	22µM*
CN1Cc2ccc(Nc3ccccc3)nc2C(C)(C(=O)NCCc2ccccn2)C1 (stereo not drawn)	-10%[70.6 µM]	?	i	?
COc1ccc(C(=O)N[C@@H]2C=C[C@@H](c3c(C)nn(-c4ccc(C)c(Cl)c4)c3C)C2)cc1	?	?	32µM*	?
CCOc1ccc(C(=O)NC2CCCN(c3cc(-c4ccc(F)cc4)[nH]n3)C2)cc1OCC (stereo not drawn)	0%	28µM*	i	32µM*
Cc1noc([C@@H]2C[C@H](NC(=O)c3cccnc3)CN2C)n1	3%[70.6 µM]	i	i	2%[174 µM]
CNC(=O)C1CCN(C(=O)c2coc(COc3ccc4ccc(OC)cc4c3)n2)C1 (stereo not drawn)	-24%	?	?	?
CN(C(=O)c1ccc2c(c1)NC(C)(CNCc1ccccc1)CO2)c1ccccc1 (stereo not drawn)	-9%[70.6 µM]	?	i	?
O=C1NCCCC1C(=O)N1CCC2(CC1)Nc1ccccc1NC2=O (stereo not drawn)	7%	?	i	2%
COc1ccccc1NC(=O)Nc1ccc2n(c1=O)C[C@H]1C[C@@H]2CN(C(=O)Cc2cccs2)C1	8%	-12%	i	i
COCCNC(=O)c1ccc2c(c1)N(C)C(CC(=O)Nc1cccnc1)CO2 (stereo not drawn)	0%	-14%	i	-14%
COc1cccc(OCc2nc(C(=O)N3CCCC3c3nccs3)co2)c1 (stereo not drawn)	0%	-22%	i	-24%
Cc1ccc(-c2cn3c(n2)CO[C@@H](CNCc2ccccc2Cl)C3)cc1	?	89µM*	i	89µM*
CC1CCCC(C)N1C(=O)c1ccc2nc(-c3ccncc3)oc2c1 (stereo not drawn)	·	71µM*	·	-29%[138 µM]
Cc1cc(C(=O)N2CCC(F)CC2)c2c(C3CCCN3)noc2n1 (stereo not drawn)	·	3%	·	i
COc1cccc(NC(=O)C2(C)CCc3cnc(N4CCOCC4)nc32)c1 (stereo not drawn)	2%[70.6 µM]	?	i	?
CNC(=O)CCn1ncc2cc(OCc3ccccc3-c3ccc(F)cc3C)ccc21	-22%[70.6 µM]	?	i	50µM*
O=C(Cn1nc2c(cc1=O)CCCC2)NCCn1cnc2ccccc2c1=O	7%	-6%	i	-18%
Cc1ccc(-c2nnc(C3CN(C(=O)C4CCOCC4)CC34CCOCC4)o2)cc1 (stereo not drawn)	4%	-1%	i	-23%
C[C@H]1CCCN1C(=O)c1nnc(COc2ccccc2)n1-c1ccccc1	-13%[70.6 µM]	?	i	89µM*
Cc1ccc(-c2cc3c(=O)n(CCNC(=O)c4ccc(N(C)C)cc4)ccn3n2)cc1C	1%	-3%	i	i
COc1cccc(-c2cc3c(=O)n(CCNC(=O)c4cc(F)ccc4F)ccn3n2)c1	?	?	7.1µM*	?
O=C(NC1CCCCC1)N1CCn2c(nnc2C2CCCN2)C1 (stereo not drawn)	·	-27%	·	-27%
O=C(COc1ccc(Cl)cc1)N1C[C@@H](CO)[C@H](c2ccncc2)C1	4%	-6%	i	-29%
Fc1ccc(CN2CCNc3cnc(OCc4cccnc4)cc3C2)cc1F	?	?	i	?
O=C(c1ccc2[nH]ccc2c1)N1CCC2(CC1)Nc1ccccc1NC2=O	-10%	40µM*	i	-14%
CC(C)n1cc(CN(C)C(=O)c2cc(COc3ccccc3)on2)cn1	0%	?	?	?
